From the OligoGym collection come the findings set out here.
Further: reference of the scale not given here.

One experiment has as its target PQLC1. The experiment can be described thus: pooled miR-30 sensor sort-seq; sequence = guide strand. Particulars: shRNA.
As to TTGACTTCTTCATCCTTGCTAT, the sensor-assay potency score (higher = more potent) turned out to be 0.0479.
On the same count and under the same terms, under TCTGCAGCTGTAAAGGAGCGGC stands -0.795; under TGCACGTAGTCCGAGAAGCTGC, -1.19; under TTCTTCATCCTTGCTATCTGCA, -0.201.
Still for that read-out and setting: under TAGGTGGAGAAGCCGTCGGCGT stands -1.4.
Still for that read-out and setting: under TTGAGCTCGTTGGCCACACGGA stands -0.78; under TCGAAGTCCAGGAAGGACCGCC, -0.0699; under AAGTCCAGGAAGGACCGCCTGG, -1.26.
Consider ATGAGCACCATCTTGATGCTCA, for which the sensor-assay potency score (higher = more potent) was -0.811.
In turn, AACCTTGACTTCTTCATCCTTG displayed a sensor-assay potency score (higher = more potent) of 0.292.
Same read-out and setting: the figure for TAGTCCGAGAAGCTGCTCCACT is -0.969.

In the next experiment the target is PRADC1. The experiment is described as above. Conditions: shRNA.
Sequence TCATGTAGCCGTCTCGGCCGAG came in with a sensor-assay potency score (higher = more potent) of -1.06.
Still for that read-out and setting: under TGAATCTGCTCATACCTTGTGT stands -0.084.
For TAGCATGAGACACCCTTGGGGG, the sensor-assay potency score (higher = more potent) was -0.696.
TGGATGAAGAAACCGTTGCTGA returned a sensor-assay potency score (higher = more potent) of -1.26.
Same read-out and setting: the figure for TAAACCACTCCAACAACTGCTG is 0.158; for ATCATCTCCACGTAGAAGCTGT it is -0.485.
The same measure, in the same setting: under TTGTGTGAAAGATACCACCAAA stands -1.24.
On the same count and under the same terms, under TTTGTTTCGGGTTCTAGCCAGA stands -0.698; under TTTTGTTTCGGGTTCTAGCCAG, -0.533.
Take TCTTGTAGCATGAGACACCCTT: the sensor-assay potency score (higher = more potent) was -0.0908.
On the same count and under the same terms, under ATGCTGGTGACATTGACTGGGA stands -1.
Same read-out and setting: under AAAGATACCACCAAAGTCCTTG stands 0.163.

The target in another experiment is PRAMEF6. Described as above. Conditions: shRNA.
TACAGCTCCACGCATAAGTTTT returned a sensor-assay potency score (higher = more potent) of -1.43.
The sequence TTAGTTATTGTGAGGACCTTTA showed a sensor-assay potency score (higher = more potent) of -0.654.
On the same count and under the same terms, the figure for TTTTGGAGGCAGCACAGCTTGA is -1.46; for TATTGTGAGGACCTTTAACGAG it is -1.02; for ATCAGCATCATAACTCTCCCGG it is -0.511.
Sequence TTGGACAGTCCTGCACTGGTGT showed a sensor-assay potency score (higher = more potent) of -0.525.
As for TTGGGTAAGCAGTGCATCCAGC, the sensor-assay potency score (higher = more potent) is -0.474.
Same read-out and setting: the figure for TCAGCATCATAACTCTCCCGGG is -0.662; for TTGGAGGCAGCACAGCTTGAGG it is -1.39.

The next experiment has as its target PRB2. Described as above. Particulars: shRNA.
Regarding TTGGGACTTGTTGTCTCCTTGT, the sensor-assay potency score (higher = more potent) was -0.258.
Same read-out and setting: the figure for TCGGGACTTGTTGTCTCCTTGT is -0.96.
As for ACTTGTTGTCTCCTTGTGGGGG, the sensor-assay potency score (higher = more potent) is -0.828.
Same read-out and setting: under TTGAGGCTGGTTGCCTCCTTGT stands -1.75; under TTCGGGACTTGCTGCCTCCTTG, -0.944; under TGGCTTTCCTGCTATTAGGGAG, -0.778.
The same measure, in the same setting: under TTGAGGATTGTTGCCTTCTTGT stands -0.928; under TTTGGGACTTGTTGTCTCCTTG, -0.1.
